# From PubChem BioAssay (NCATS)
# Results filed as inconclusive are left out. Unmarked numbers belong to inactive results. The source made the active and inactive calls. Calls come from the whole dose curve; as a rule, active = well fitted curve in the direction sought with a large enough effect; inconclusive = small, poorly fitted or top-dose-only effect, or another doubt; inactive = no such curve, though single readings can be large; an effect the other way counts as inactive or inconclusive.
# What was measured:
# CRL-7250 = normal cell line; assay: Cytotoxic Profiling of Annotated Libraries Using Quantitative High-Throughput Screening (AID 1296008); conditions: Five cell lines viability, CellTiter-Glo ATP luminescence, 48-72 h; max response: active compounds read low; note: nearly all actives have a fitted effect of over 60% in size; note: potency is the fitted concentration of half-maximal effect; for max response: % is set by controls: 0 for no effect and ±100 for the full control effect
# In short: (§1)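 Compounds were pin-transferred onto cells and incubated 48 or 72 hr at 37 degree Celsius, 95% humidity. CellTiter-Glo was added, plates sat 10 min at room temperature, then ATP-coupled luminescence was imaged as the viability read-out.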
# HEK293 = assay: as above; conditions: Five cell lines viability, CellTiter-Glo ATP luminescence, 48-72 h; max response: active compounds read low
# In short: as §1
# HaCat [1] = assay: as above; conditions: Five cell lines viability, CellTiter-Glo ATP luminescence, 48-72 h; max response: active compounds read low
# In short: as §1
# NIH3T3 = assay: as above; conditions: Five cell lines viability, CellTiter-Glo ATP luminescence, 48-72 h; max response: active compounds read low
# In short: as §1
# CASKI = assay: Primary qHTS to identify gynecologic anti-cancer compounds using libraries of approved drugs and bioactive compounds (AID 1345084); conditions: Gynecologic cancer cell panel viability, ATPlite luminescence, 48 h; series mostly up to 57.5 µM; note: nearly all actives have a fitted effect of over 55% in size; note: potency is the fitted concentration of half-maximal effect
# In short: (§2)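 48 h compound exposure at 37 C, 5% CO2; five-point qHTS. ATPlite luminescence readout of cell ATP.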
# Es-2 = assay: as above; conditions: Gynecologic cancer cell panel viability, ATPlite luminescence, 48 h; series mostly up to 57.5 µM
# In short: as §2
# HeLa = assay: as above; conditions: Gynecologic cancer cell panel viability, ATPlite luminescence, 48 h; series mostly up to 57.5 µM
# In short: as §2
# Hek293T = assay: as above; conditions: Gynecologic cancer cell panel viability, ATPlite luminescence, 48 h, control line for the selectivity index; series mostly up to 57.5 µM
# In short: as §2
# JEG-3 = assay: as above; conditions: Gynecologic cancer cell panel viability, ATPlite luminescence, 48 h; series mostly up to 57.5 µM
# In short: as §2
# PA-1 = assay: as above; conditions: Gynecologic cancer cell panel viability, ATPlite luminescence, 48 h; series mostly up to 57.5 µM
# In short: as §2
# SKOV3 = assay: as above; conditions: Gynecologic cancer cell panel viability, ATPlite luminescence, 48 h; series mostly up to 57.5 µM
# In short: as §2
# CAOV3 = assay: as above; conditions: Gynecologic cancer cell panel viability, ATPlite luminescence, 48 h; series mostly up to 57.5 µM
# In short: as §2
# C33A = assay: as above; conditions: Gynecologic cancer cell panel viability, ATPlite luminescence, 48 h; series mostly up to 57.5 µM
# In short: as §2
# OV90 = assay: as above; conditions: Gynecologic cancer cell panel viability, ATPlite luminescence, 48 h; series mostly up to 57.5 µM
# In short: as §2
# HACAT [2] = assay: qHTS assay to identify novel small-molecules to repurpose for Merkel cell carcinoma treatment (AID 1296009); conditions: MCC and control cell lines, CellTiter-Glo viability, 72 h; at 44.8 µM (top of the series) unless noted; note: nearly all actives have a fitted effect of over 60% in size
# In short: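 qHTS format: cells treated with library compounds in DMSO across 8 (NPC) or 11 (MIPE) concentrations. Readout after 72 hr at 37 degree celsius was CellTiter-Glo luminescence.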
SMILES,Potency (CRL-7250),Potency (HEK293),Potency (HaCat [1]),Potency (NIH3T3),Potency (CASKI),Potency (Es-2),Potency (HeLa),Potency (Hek293T),Potency (JEG-3),Potency (PA-1),Potency (SKOV3),max response (CRL-7250),Potency (CAOV3),max response (HEK293),max response (HaCat [1]),max response (NIH3T3),Potency (C33A),Potency (OV90),outcome (HaCat [1]),outcome (HACAT [2])
C=C(C)C(=O)OC1CC2(C)OC(=CC2=O)C(=C)CC2OC(=O)C(=C)C12 (stereo unspecified),3210 nM (active),718 nM (active),5080 nM (active),2860 nM (active),inactive,4470 nM (active),inactive,6310 nM (active),inactive,7940 nM (active),10000 nM (active),,,,,,,,,
Cc1nc(-c2cn3c(n2)-c2ccc(-c4cnn(C(C)(C)C(N)=O)c4)cc2OCC3)n(C(C)C)n1,,6510 nM (active),2910 nM (active),5170 nM (active),,inactive,inactive,15800 nM (active),,,631 nM (active),4.52%,35500 nM (active),,,,,,,
C=C[C@@]12COC(=O)C(=C)[C@@H]1[C@@H](O)[C@H](C(=C)C(=O)OC)[C@@H](O)C2,,,,,inactive,,,inactive,,,inactive,-65.9%,inactive,-86.5%,-29%,-16.2%,inactive,inactive,,
CN1CCC(NC(=O)c2cc(-c3c(O)cc(O)cc3Oc3ccc([N+](=O)[O-])cc3)on2)CC1,366 nM (active),206 nM (active),1460 nM (active),5800 nM (active),,,inactive,1000 nM (active),,794 nM (active),1580 nM (active),,398 nM (active),,,,708 nM (active),,,
Cc1sc2c(c1C)C(c1ccc(Cl)cc1)=N[C@H](CC(=O)NCCCCNC(=O)COc1cccc3c1C(=O)N([C@H]1CCC(=O)NC1=O)C3=O)c1nnc(C)n1-2,1840 nM (active),2590 nM (active),,,inactive,,,,,1580 nM (active),inactive,,inactive,,-67.4%,-0.715%,inactive,inactive,,
C/C1=C\[C@@H](C)C[C@@H](C)[C@@H](Cc2cnco2)OC(=O)/C(C)=C/[C@@H](C)C[C@@H](C)[C@@H](Cc2cnco2)OC1=O,2520 nM (active),632 nM (active),,,,,inactive,,inactive,inactive,,,inactive,,-7.73%,-16.6%,inactive,inactive,,
COc1ccc(C[C@H]2COC(=O)[C@@H]2Cc2ccc(O[C@@H]3O[C@H](CO)[C@@H](O)[C@H](O)[C@H]3O)c(OC)c2)cc1OC,893 nM (active),1780 nM (active),,,,inactive,inactive,,inactive,,4470 nM (active),,inactive,,-11.8%,-30.4%,inactive,inactive,,
Cc1cc2c(F)c(Oc3ncnn4cc(OCC(C)OC(=O)C(C)N)c(C)c34)ccc2[nH]1 (stereo unspecified),,6510 nM (active),,,inactive,inactive,,,,inactive,inactive,-5.94%,inactive,,,,inactive,inactive,inactive,inactive
Nc1nc(O)c(C2=C3C(=Nc4ccccc43)C(=O)NCC2)[nH]1,,,,,inactive,inactive,inactive,inactive,,inactive,,-2.87%,,-2.48%,-1.91%,2.47%,,inactive,,
Cc1cc(-c2nc(-c3ccc(OC(F)(F)F)cc3)no2)nn1Cc1ccnc(N2CCN(C3CC3)CC2)c1,25.9 nM (active),6.5 nM (active),,,,inactive,inactive,inactive,inactive,inactive,,,inactive,,4.17%,-14.2%,,,,
COc1cc(N2CCC(N)CC2)ccc1Nc1ncc(Cl)c(-c2c[nH]c3ccccc23)n1,6510 nM (active),4610 nM (active),5170 nM (active),2310 nM (active),28200 nM (active),inactive,3980 nM (active),,inactive,15800 nM (active),5010 nM (active),,22400 nM (active),,,,,,,
COC1=CC(=O)C[C@@H](C)[C@@]12Oc1c(Cl)c(OC)cc(OC)c1C2=O,,,,,,inactive,,,,,,-44.3%,inactive,-102%,-90.1%,-50.9%,inactive,inactive,,
COc1cc(N2CCC(N3CCN(C)CC3)CC2)ccc1Nc1ncc(Cl)c(Nc2ccccc2P(C)(C)=O)n1,2060 nM (active),5800 nM (active),1840 nM (active),1640 nM (active),10000 nM (active),,6310 nM (active),,inactive,11200 nM (active),8910 nM (active),,2240 nM (active),,,,,,,
CCNC(=O)c1noc(-c2cc(Cl)c(O)cc2O)c1-c1ccc(OC)cc1,461 nM (active),206 nM (active),259 nM (active),920 nM (active),,,,355 nM (active),,562 nM (active),2820 nM (active),,,,,,1120 nM (active),inactive,,
O=C(Nc1ccc(Cl)cc1)C1CCCN(C(=O)c2cccc(-c3ccco3)c2)C1 (stereo unspecified),13000 nM (active),18400 nM (active),,,inactive,inactive,inactive,inactive,inactive,inactive,,,,,-30%,-26.4%,inactive,inactive,,
CCNC(=O)Nc1ccc(-c2nc3c(c(N4CCOCC4C)n2)CCN(C2COC2)C3)cc1 (stereo unspecified),206 nM (active),1460 nM (active),,2310 nM (active),inactive,,inactive,2820 nM (active),inactive,2240 nM (active),,,,,-28.1%,,,,,
